# From the supplement of paper PMC12297408
# Several values for one entry are separate records, joined by “and”; a condition that tells them apart may be missing. Identical values can stand only once. Values without a mark were called inactive.
# Test system: Plasmodium falciparum NF54/iGP1_RE9H ulg8 stage V gametocytes
# Assay: gametocyte viability (luciferase signal relative to DMSO control) (% of DMSO control); higher = less gametocytocidal activity, active = 50 or less
# Details: exposure time: 72 h
# Outline: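 Compounds from 10 mM DMSO stocks were spotted at nanolitre scale into 96-well plates, and day-12 stage V NF54/iGP1_RE9Hulg8 gametocytes (~2.5% gametocytemia, 3% hematocrit; medium with 0.5% Albumax II) were added to reach 10 µM or 1 µM, one well per concentration. The plates were kept at 37 °C for 72 h. Luminescence was then read on an IVIS Lumina II after mixing 90 µl of culture with 10 µl D-luciferin (30 mg/ml). Viability values are relative to the plate's mean DMSO vehicle signal.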
Compound,gametocyte viability (concentration: 1 µM),gametocyte viability (concentration: 10 µM)
S=C(NCc1ccc2c(c1)OCO2)N1CCN(c2ncnc3c2oc2ccccc23)CC1 [Amuvatinib (MP-470)],98.1,110
COc1cc2nccc(Oc3ccc(NC(=O)C4(C(=O)Nc5ccc(F)cc5)CC4)cc3)c2cc1OC [XL-184 free base (Cabozantinib)],100,83.1
Cn1cc(-c2cnn3c(N)c(Br)c([C@@H]4CCCNC4)nc23)cn1,114,85.8
CNC(=O)c1cc(Oc2ccc(NC(=O)Nc3ccc(Cl)c(C(F)(F)F)c3)c(F)c2)ccn1 [Regorafenib (BAY 73-4506)],95.1,99.1
O=c1c(O)c(-c2ccc(O)c(O)c2)oc2cc(O)cc(O)c12 [Quercetin·2H2O],102,95.8
N#C/C(=C\c1ccc(O)c(O)c1)C(=O)Nc1ccccc1,99.6,104
O=C1NC(=O)/C(=C/c2ccc3nccc(-c4ccncc4)c3c2)S1,101,103
COc1cc(Nc2ncc(F)c(Nc3ccc4c(n3)N(COP(=O)(O)O)C(=O)C(C)(C)O4)n2)cc(OC)c1OC,95.1,101
O=S(=O)(NCCNC/C=C/c1ccc(Br)cc1)c1cccc2cnccc12,99,93.1
C=CC(=O)c1ccc2ccccc2c1,101,106
CN1CC[C@H](c2c(O)cc(O)c3c(=O)cc(-c4ccccc4Cl)oc23)[C@H](O)C1 [Flavopiridol (Alvocidib)],99.8,122
CNC(=O)c1ccccc1Sc1ccc2c(/C=C/c3ccccn3)n[nH]c2c1 [Axitinib],103,98.8
Nc1nccc(Oc2ccc(NC(=O)c3c[nH]cc(-c4ccc(F)cc4)c3=O)cc2F)c1Cl,102,114
Nc1ncnc2c1c(-c1cnc3[nH]ccc3c1)nn2C1CCCC1,101,116
Cc1ccc(C(=O)Nc2ccc(CN3CCN(C)CC3)c(C(F)(F)F)c2)cc1C#Cc1cnc2cccnn12,111,130
COC(=O)/C=C/c1cc(O)ccc1O [Erbstatin analog],97.8,99.1
NC(=O)Nc1cc(-c2cccc(F)c2)sc1C(=O)N[C@H]1CCCNC1,116,92.3
COc1cc2ncnc(Nc3cccc(Br)c3)c2cc1OC,95.6,114
CN(c1ncccc1CNc1nc(Nc2ccc3c(c2)CC(=O)N3)ncc1C(F)(F)F)S(C)(=O)=O,117,112
COc1cc(Nc2c(C#N)cnc3cc(OCCCN4CCN(C)CC4)c(OC)cc23)c(Cl)cc1Cl [Bosutinib (SKI-606)],86.4,98.1
CC(C)(C)c1cc(NC(=O)Nc2ccc(-c3cn4c(n3)sc3cc(OCCN5CCOCC5)ccc34)cc2)no1 [Quizartinib (AC220)],97.7,85.9

Compound,gametocyte viability (concentration: 1 µM),gametocyte viability (concentration: 10 µM)
COc1ccc(S(=O)(=O)N(CCO)c2ccccc2CN(C)CC=Cc2ccc(Cl)cc2)cc1,112,102
Nc1nc(Nc2ccc(S(N)(=O)=O)cc2)nn1C(=O)c1c(F)cccc1F,101,85.9
"O=C(O)c1cc(NCc2cc(O)ccc2O)ccc1O [2-Hydroxy-5-(2,5-dihydroxybenzylamino)benzoic acid]",103,109
Cc1ccc(S(=O)(=O)/C=C/C#N)cc1,103,3.38 (active)
COc1cc2ncnc(Nc3ccc(F)c(Cl)c3)c2cc1OCCCN1CCOCC1 [Gefitinib (Iressa)],95.3,92.8
CCc1cccc(CC)c1NC(=O)N1Cc2[nH]nc(NC(=O)c3ccc(N4CCN(C)CC4)cc3)c2C1,109,68.7
Nc1cc(C(F)(F)F)c(-c2cc(N3CCOCC3)nc(N3CCOCC3)n2)cn1,107,98.6
CC(C)c1cnn2c(NCc3ccccc3)cc(NCCCCCCN)nc12,102,86.5
COc1ccc(-c2ccc3c(N4CCOCC4)nc(N4C[C@@H](C)O[C@@H](C)C4)nc3n2)cc1CO,97.1,108
CC(C)CC(=O)Nc1n[nH]c2c1CN(C(=O)C1CCN(C)CC1)C2(C)C,96.4,110
Cc1cccc(-c2[nH]c(C(C)(C)C)nc2-c2ccc3nccnc3c2)n1,94.4,91.7
CC(=O)Nc1cccc(-n2c(=O)n(C3CC3)c(=O)c3c(Nc4ccc(I)cc4F)n(C)c(=O)c(C)c32)c1,102,82.7
CN(C)c1ccc(-c2nc3ncc(Cl)c(N4CCN(CC(=O)Nc5nccs5)CC4)c3[nH]2)cc1,82.4,101
CC[C@@H]1C(=O)N(C)c2cnc(Nc3ccc(C(=O)N[C@H]4CC[C@H](N5CCN(CC6CC6)CC5)CC4)cc3OC)nc2N1C(C)C [BI6727 (Volasertib)],84.9,61.9
Cc1cc(Nc2nc(N[C@@H](C)c3ccc(F)cc3)c(C#N)cc2F)n[nH]1,97.5,99.6
CCS(=O)(=O)c1cccc(-c2cc(C(=O)NC3CCN(C)CC3)c(C)c3[nH]c4ncc(C)cc4c23)c1,106,84.2
CC(C)(C)c1cc(C=C(C#N)C(N)=S)cc(C(C)(C)C)c1O,103,102
FC(F)c1nc2ccccc2n1-c1nc(N2CCOCC2)nc(N2CCOCC2)n1,98.5,108
COc1cc(Nc2ncc3c(n2)-c2ccc(Cl)cc2C(c2c(F)cccc2OC)=NC3)ccc1C(=O)O [MLN8237 (Alisertib)],95,94.6
C=CC(=O)Nc1cccc(Oc2nc(Nc3ccc(N4CCN(C)CC4)cc3)ncc2Cl)c1,103,72.5
C[C@@H](N)[C@H]1CC[C@H](C(=O)Nc2ccncc2)CC1,107 and 110,107 and 111

Compound,gametocyte viability (concentration: 1 µM),gametocyte viability (concentration: 10 µM)
Cc1ccc(F)c(NC(=O)Nc2ccc(-c3cccc4[nH]nc(N)c34)cc2)c1 [Linifanib (ABT-869)],90.6,89.4
Cc1ccc([N+](=O)[O-])cc1S(=O)(=O)N(C)/N=C/c1cnc2ccc(Br)cn12,94.9,101
O=S(=O)(c1cccc2c(Cl)cccc12)N1CCCNCC1,93.2,90
CC(C)n1nc(-c2cc3cc(O)ccc3[nH]2)c2c(N)ncnc21,105,103
CC(C)c1cnc(NC(=O)Cc2ccccc2)s1,94.5,92
CO[C@H]1C[C@@H]2CC[C@@H](C)[C@@](O)(O2)C(=O)C(=O)N2CCCC[C@H]2C(=O)O[C@H]([C@H](C)C[C@@H]2CC[C@@H](OC(=O)C(C)(CO)CO)[C@H](OC)C2)CC(=O)[C@H](C)/C=C(\C)[C@@H](O)[C@@H](OC)C(=O)[C@H](C)C[C@H](C)/C=C/C=C/C=C/1C [Temsirolimus (Torisel)],93.9,88.4
Cn1cc(-c2ccc3nnc(Sc4ccc5ncccc5c4)n3n2)cn1,99.7,88.7
C[C@@H](Oc1cc(-n2cnc3ccc(CN4CCN(C)CC4)cc32)sc1C(N)=O)c1ccccc1C(F)(F)F,103,81.6
O=c1cc(-c2cccc3c2Sc2ccccc2S3)oc(N2CCOCC2)c1,110,107
CS(=O)(=O)CCNCc1ccc(-c2ccc3ncnc(Nc4ccc(OCc5cccc(F)c5)c(Cl)c4)c3c2)o1 [Lapatinib Ditosylate (Tykerb)],102,98.2
Cc1cc(C(=O)NOCCO)c(Nc2ccc(I)cc2F)n(C)c1=O,90.8,92.8
COc1cc2c(Oc3ccc4[nH]c(C)cc4c3F)ncnc2cc1OCCCN1CCCC1 [Cediranib (AZD2171)],88.6,90.7
O=C1C(c2c(O)[nH]c3ccccc23)=Nc2ccccc21 [Indirubin],104 and 100,113 and 97.3
COCc1cc(O)c(O)c(O)c1-c1c(COC)cc(O)c(O)c1O,104,92.3
CCCCCCCCCCCCC/C=C/[C@@H](O)[C@@H](N)CO [D-erythro-Sphingosine],113,119
Cc1[nH]c(/C=C2\C(=O)Nc3ccc(S(=O)(=O)N(C)c4cccc(Cl)c4)cc32)c(C)c1C(=O)N1CCN(C)CC1,107,92.8
N#CCNC(=O)c1ccc(-c2ccnc(Nc3ccc(N4CCOCC4)cc3)n2)cc1,98.5,97.1
C#Cc1cccc(Nc2ncnc3cc(OC)c(OC)cc23)c1,103,96.4
Cc1cc(=O)c2c(O)c3c(O)cc(O)c4c5c(O)cc(O)c6c(O)c7c(=O)cc(C)c8c1c2c(c34)c(c65)c78 [Hypericin],103,100
